Test results: ChEMBL document CHEMBL4513216, “Probing the Open Global Health Chemical Diversity Library for Multistage-Active Starting Points for Next-Generation Antimalarials” (ACS Infect Dis, 2020)
Hit rate of the full screen: of about 69,000 compounds, about 8,600 (12%) showed an effect of 50% or more. The list comes from a sample in which strong results are over-represented; it also holds similar structures and randomly drawn compounds.

system: Plasmodium berghei; assay: Screen against P. berghei liver stage (PbLuc), transformed with Luciferase, at 10uM; assay type: functional, HepG2; conditions: tested at 10 uM

In order of rising INHIBITION:
1. Clc1ccc2cccnc2c1CNC1CCc2ncnn2C1 (configuration not stated)  -92.9%
2. CC(=O)NCCNC(=O)c1cnc2c(c1)nc(-c1ccccc1Cl)n2C  -76.5%
3. c1ccc(CCN2CCOC(CNc3cccnn3)C2)nc1 (configuration not stated)  -71.2%
4. CN(C)C(=O)N1CCC2(CCCN(CCOc3ccccc3)C2)C1 (configuration not stated)  -44.2%
5. Cc1cc(CS(=O)(=O)C(C)c2ccc(F)cc2)on1 (configuration not stated)  -41%
6. O=C1Nc2ccccc2CC12CCN(CCO)C2 (configuration not stated)  -36.2%
7. c1ncc2c(n1)CN(Cc1nc(-c3ccoc3)no1)CC2  -21.87%
8. Cc1nnc(NC(=O)CN2CCc3nn(C(C)C)c(=O)cc3C2)s1  -18%
9. O=C(c1cscn1)N1CCCC(n2cncn2)C1 (configuration not stated)  -17.4%
10. COC(=O)NCC(=O)N1CCc2cc(Cl)cc(Cl)c2C1  -10.9%
11. Cc1nc(NC(=O)N(C)Cc2ccoc2)nn1C  -10.9%
12. Cc1ccc(OC2(C(=O)NC(C)Cc3ccsc3)CCNCC2)cc1 (configuration not stated)  -8.75%
13. Cc1ccc(C)n1-c1ccsc1C(=O)NCC(=O)N1CCCC1  -7.7%
14. Cc1cccc(C(C)CNC(=O)N2CCOCC3(CCOCC3)C2)c1 (configuration not stated)  -7.36%
15. CC(C)C(=O)N1CCC2(CCCN(CCOc3ccccc3)C2)C1 (configuration not stated)  -4.27%
16. COc1ccc(CN2C[C@@H]3CN(Cc4ccncc4)C[C@@H]3C2=O)cc1  -2.35%
17. CC(C)N(Cc1ccccn1)C(=O)CCOc1cccc(F)c1  -1.32%
18. Cc1nccc(CNc2cc(N3CCCC3CO)ncn2)n1 (configuration not stated)  -0.219%
19. CC(C)NC(=O)c1cccc(Oc2ccc3nncn3n2)c1  2.84%
20. O=C(NCCc1ccccn1)N1CCSC2(CCCCC2)C1  3.17%
21. NC(=O)c1cn2cc(-c3ccccc3Cl)n(CC3CC3)c(=O)c2n1  5.46%
22. CC(NC(=O)N1CCC2(C1)OCCO2)c1cccc(Cl)c1 (configuration not stated)  5.58%
23. CCN(Cc1ccoc1)C(=O)Nc1ccccc1CN(C)C(C)=O  6.99%
24. O=C(c1ccc[nH]1)N1CCc2ccc(S(=O)(=O)N3CCOCC3)cc2C1  6.99%
25. Cc1nc(-c2ccccc2C)n(CC(=O)NC2CCCC2)n1  7.27%
26. O=C(CCNC(=O)C1CCCC1)NCc1ccccc1Cn1ccnc1  7.27%
27. Cc1n[nH]c(C)c1CCCN(C)c1cc(N(C)C)ncn1  8.51%
28. CSc1cccc(CN(C)C(=O)CN2CCN(c3ncccn3)CC2)c1  10.6%
29. Cc1noc(C)c1CS(=O)(=O)C(C)C(=O)N(C)c1ccccc1 (configuration not stated)  11.5%
30. Cc1cc(NC(=O)CN(c2ccccc2)C(C)C)on1  13%
31. CC(C)NC(=O)NCc1cc(-c2cccc(Cl)c2)nn1C  13%
32. CNC(=O)CC1CCN(Cc2nc(-c3cccc(Cl)c3)oc2C)CC1  13.5%
33. COc1ccc(NC(=O)C2OC(c3cccs3)=NN2C(C)=O)cc1OC (configuration not stated)  14.5%
34. COCCCNC(=O)Cn1c(-c2cccc(Cl)c2)nc(C)cc1=O  14.6%
35. Cc1cnc(N2C[C@@H]3CN(Cc4ccco4)CCC[C@]3(C(=O)O)C2)nc1  15.3%
36. O=C(NCC1CC1)c1cc(Br)cnc1N1CCCCC1  16.4%
37. CCC(O)CN(CC(=O)Nc1cc(C)no1)c1ccccc1 (configuration not stated)  16.8%
38. O=C(CC1CC1)N1CCC(O)(CN2CCN(c3ccccc3)CC2)C1 (configuration not stated)  17.4%
39. CN(C)C(=O)c1cn2cc(-c3cccc(Cl)c3)n(CC3CC3)c(=O)c2n1  17.8%
40. Cc1nc(-c2ccsc2)ccc1C(=O)NCCN1CCN(C)CC1  18.515%
41. COc1ccc(CNC(=O)Nc2cccnc2N2CCCC2)cc1  19.2%
42. CN(C)C(=O)N1CCC(C(=O)N2CCOC(CC3CCCCC3)C2)CC1 (configuration not stated)  22.2%
43. O=C(c1cscn1)N1CCc2ncc(CN3CCCC3)n2CC1  23.1%
44. Cn1c(-c2ccc(F)cc2)cn2cc(C(=O)N3CCC(N)C3)nc2c1=O (configuration not stated)  24.4%
45. Cc1ncoc1C(=O)N1CCOC(CC2CCCCC2)C1 (configuration not stated)  24.7%
46. C[S+]([O-])CCNC(=O)N1CCSC2(CCCCC2)C1 (configuration not stated)  25.4%
47. Cc1nc(NC(=O)N(C)Cc2ccsc2)nn1C  25.9%
48. CCN(C(=O)C(C)S(=O)(=O)Cc1nc(C)no1)c1ccccc1 (configuration not stated)  26.9%
49. Cc1noc(CN(C)c2ccccc2)n1  29.8%
50. COc1ccc(-n2cc3nc(N4CCCC4)[nH]cc-3c2=O)cc1Cl  30.8%
51. CC(=O)N1CCC(N2CCOC(CC3CCCCC3)C2)CC1 (configuration not stated)  35.2%
52. CCCN1CCC2(Cc3ccccc3NC2=O)C1 (configuration not stated)  36.2%
53. CCC1=NC(SCC(=O)c2ccc(OC)cc2)c2cc(CC)sc2N1 (configuration not stated)  36.6%
54. Cn1c(-c2ccc(F)cc2)cn2cc(C(=O)N3CC[C@@H](O)C3)nc2c1=O  40.7%
55. OC1(CN(Cc2cccnc2)C2CCCCC2)CNCCOC1 (configuration not stated)  41.8%
56. Cc1cc(N(C)C)cc(C2CCN(S(=O)(=O)c3cccs3)C2)n1 (configuration not stated)  46.55%
57. O=C(C1CCOCC1)N1C[C@@H]2OCCN(CCN3CCCC3)[C@@H]2C1  46.7%
58. Cc1noc(CS(=O)(=O)C(C)C(=O)N(C)c2ccccc2)n1 (configuration not stated)  50.8%
59. Cc1cc(NC(=O)CN(CC(C)O)c2ccccc2)on1 (configuration not stated)  51.3%
60. Cc1cccc(C(C)CNC(=O)N2CCC3(C2)OCCO3)c1 (configuration not stated)  52.6%
61. COCCNC(=O)N1CCSC2(CCCCC2)C1  52.6%
62. O=C(C1CCOCC1)N1CCOC(CC2CCCCC2)C1 (configuration not stated)  54.8%
63. CC(=O)N1CCC(C(=O)N2CCOC(CC3CCCCC3)C2)CC1 (configuration not stated)  54.8%
64. CNC(=O)c1cn2cc(-c3cccc(Cl)c3)n(CC3CC3)c(=O)c2n1  55.4%
65. CC(C)CN1CCC2(Cc3ccccc3NC2=O)C1 (configuration not stated)  58.7%
66. Cc1cc(CS(=O)(=O)C(C)C(=O)N(C)c2ccccc2)on1 (configuration not stated)  59.4%
67. CNC(=O)c1cn2cc(-c3ccccc3Cl)n(CC=C(C)C)c(=O)c2n1  61.9%
68. CCc1nc(NC(=O)N(C)Cc2ccoc2)nn1C  63.6%
69. CNC(=O)c1cn2cc(-c3ccc(F)cc3)n(CC=C(C)C)c(=O)c2n1  69.3%
70. O=C(N1CCCC1)N1CCC2(CCCN(CCOc3ccccc3)C2)C1 (configuration not stated)  69.9%
71. CSc1cccc(CN(C)C(=O)Nc2nc(C)n(C)n2)c1  71.8%
72. CNC(=O)c1cn2cc(-c3cccc(Cl)c3)n(CC=C(C)C)c(=O)c2n1  76.7%
